TbPYK inhibitor = T. brucei pyruvate kinase inhibition; hit rate 0.12% among 410,000; Q57TT1; AID 624173; TbPYK enzyme, Kinase-Glo Plus ATP luminescence, 45 min; Potency, µM (top dose mostly 76.8 µM), inactives show at the top dose activity, negative = inhibition, most hits filed as inhibitors; also: nearly all actives have a fitted effect of over 50% in size
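Screened from lowest to highest concentration, compounds were pinned into TbPYK/substrate mixtures, and ADP (130 uM final) was added. Plates sat at room temperature for 45 min prior to Kinase-Glo Plus detection by luminescence.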
LmPK inh = inhibitors of Leishmania mexicana pyruvate kinase. hit rate 0.37% among 290,000. purified LmPK, Kinase-Glo ATP luminescence, 1 h. Potency, µM (series often up to 57.5 µM), for inactives: at the top dose activity change, negative = inhibition, most hits filed as inhibitors
Target sequence (Q27686 whole entry, looked up): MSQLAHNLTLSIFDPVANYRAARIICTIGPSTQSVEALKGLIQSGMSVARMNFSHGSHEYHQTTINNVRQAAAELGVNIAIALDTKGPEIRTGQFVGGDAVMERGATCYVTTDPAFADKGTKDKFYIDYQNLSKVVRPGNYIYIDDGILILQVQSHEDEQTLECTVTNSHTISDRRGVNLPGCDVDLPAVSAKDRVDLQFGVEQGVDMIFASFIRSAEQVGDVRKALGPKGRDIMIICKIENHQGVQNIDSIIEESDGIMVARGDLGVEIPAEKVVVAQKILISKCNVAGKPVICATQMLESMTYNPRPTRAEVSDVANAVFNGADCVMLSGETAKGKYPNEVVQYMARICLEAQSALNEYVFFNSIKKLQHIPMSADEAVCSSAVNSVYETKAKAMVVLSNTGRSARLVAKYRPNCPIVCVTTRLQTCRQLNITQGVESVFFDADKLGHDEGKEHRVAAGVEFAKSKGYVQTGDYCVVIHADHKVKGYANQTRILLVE
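Pyruvate kinase activity monitored as ATP production (luciferase luminescence). Conditions: 0.1 nM enzyme, 0.5 mM PEP, 0.1 mM ADP, 1 h, RT; normalized against uninhibited and no-enzyme wells.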
Sm TGR inh = blocks Schistosoma mansoni thioredoxin glutathione reductase; Q962Y6; purified TGR, DTNB reduction, TNB absorbance 405 nm; Potency, µM (top dose mostly 114 µM), without a hit: at the top dose activity change, negative = inhibition, most hits filed as inhibitors; hit rate 3% among 360,000; AID 485364; also: nearly all actives have a fitted effect of over 60% in size
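TGR 20 nM + NADPH 100 uM (dispensed conc.), cpd preinc 15 min RT; start with NADPH (500 uM addition) then DTNB (15 mM addition). Kinetic TNB absorbance, 405 nm filter. Four-parameter Hill fit across titration.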
RE007 growth inh = less growth of the S. pombe RE007 Vpr strain; hit rate 0.21% among 360,000; Potency, µM (highest dose often 92.2 µM), without a hit: at the top dose activity change, negative = less growth, hits mostly inhibitors; S. pombe RE007 Vpr strain, BacTiter-Glo ATP luminescence, 24 h; active = well fitted falling curve with a large enough effect; inconclusive = small, poorly fitted or top-dose-only effect; inactive = no such curve, though single readings can be large or run the other way; also: nearly all actives have a fitted effect of over 50% in size
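Fission yeast RE007 carrying one integrated HIV-1 vpr copy, seeded at OD 0.01 in PMG+AL medium with 23 nL pinned compound. Grown 24 h at 30 degrees; viability read by BacTiter-Glo luminescence after 5 min.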
The depositor's hits bear a star; ? = inconclusive; . = no result shown; ! = not confirmed by another sample; [ ] = another dose, or the depositor's remark. Shown are actives, neighbours in structure and some others; about 3% of the full set was active somewhere. Unless noted, calls follow the shape of the dose curve; as a rule, active = well fitted curve in the direction sought with a large enough effect; inconclusive = small, poorly fitted or top-dose-only effect, or another doubt; inactive = no such curve, though single readings can be large; an effect the other way counts as inactive or inconclusive. % is scaled to controls: 0 for no effect and ±100 for the full control effect; potency is read from the fitted curve at half-maximal effect.

SMILES	TbPYK inhibitor	LmPK inh	Sm TGR inh	RE007 growth inh
CCCOc1ccc(CN(C(=O)c2cc(=O)c3ccc(C)cc3o2)C2CCS(=O)(=O)C2)cc1 (stereo not given)	2%	.	-1%	.
CC(C)c1ccc(NC(=O)c2ccc(F)c(S(=O)(=O)N3CCc4ccccc4C3)c2)cc1	-1%[15.4 µM]	.	8%	.
COc1cccc(CNC(=O)CSC2=Nc3ccccc3C3=NC(C)C(=O)N23)c1OC (stereo not given)	-7%	.	13%	.
CCCn1c(CC)nc([N+](=O)[O-])c1Sc1ccc(C)cc1	-10%	0%	-32%	12%
CC(C)Oc1cccc(C(=O)NC(=S)Nc2cccnc2)c1	3%	0%	?	-20%
CC(=O)N(CCC(c1ccco1)C(C)C)Cc1ccc(Cl)cc1 (stereo not given)	-4%	-2%	20µM*	-14%
CN(Cc1ccccc1)C(=O)c1ncn(C)c1C(=O)N(C)Cc1ccccc1	-9%	.	20µM*	-12%
NC(=O)c1ccc(NC(=O)Cc2ccc(S(=O)(=O)N3CCCCC3)cc2)cc1	5%	.	-2%	-5%
CC1(C)Cc2c(cnn2-c2ccccc2)C(NC(=O)CCN2CCCC2=O)C1 (stereo not given)	-3%	-4%	-8%	0%
N#Cc1c[nH]n2c(NC3CCCC3)c(-c3cccc(Br)c3)nc12	1%	.	-1%	.
CN(C)c1cc(Nc2ccc(O)cc2)c([N+](=O)[O-])c2nonc12	1%	0%	0%	8%
O=C(NNS(=O)(=O)c1ccccc1F)c1cc(-c2ccccc2)n[nH]1	2%	3%	-5%	7%
CCOC(=O)C1CCN(c2c(C(=O)c3ccc(OC)cc3)cnc3ccccc23)CC1	-3%	.	11%	.
CCN(CC)Cc1oc(-c2ccccc2)cc1C(=O)O	6%	4%	50µM*	0%
N/C(Cc1ccc(Cl)cc1Cl)=N\OC(=O)Cc1cccs1	-3%	3%	-11%	-21%
CCN(CC)CCc1c[nH]c2ccccc12	2%[288 µM]	.	.	.
COc1ccccc1OCc1ccc(C(=O)NCc2ccco2)o1	-5%	5%	40µM*	-12%
COc1ccc(CC(=O)Nc2sc3c(c2C#N)CC(C)(C)NC3(C)C)cc1OC	2%	-2%	89µM*	2%
Cc1c(S(=O)(=O)c2ccccn2)c(N)n(Cc2ccccc2)c1C	-2%	-6%	2µM*	2%
COc1cccc(CC(=O)N2CCc3nc(-c4ccc(OC)cc4C)c4c(c3C2)CO[C@@H](c2ccccc2)C4)c1	.	-1%[11.5 µM]	.	.
CCc1ccc(NCc2cc3ccc(OC)cc3n(CC(=O)Nc3ccc(C)c(Cl)c3)c2=O)cc1	-1%	.	3%	.
COc1cc(CNC(=O)C2CCCC2)cc(OC)c1OC	7%	1%	3.2µM*	-10%
Cc1cccc(CS(=O)(=O)Cc2ccc(C(=O)NCc3ccccc3)o2)c1	5%	9%	45µM*	18%
COC(=O)C(C)Sc1nnc2cc(C)c3cc(C)cc(C)c3n12 (stereo not given)	?	.	-2%	.
COC(=O)C1=C(C)N(CCc2ccccc2)C(=O)/C1=C\c1ccco1	0%	0%	45µM*	-14%
SMILES	TbPYK inhibitor	LmPK inh	Sm TGR inh	RE007 growth inh
Cc1ccc(NC(=O)Cn2cc3c(n2)CCCCC3)cc1	-7%	.	-13%	.
CCc1c(C)nc2nncn2c1Nc1ccc(Cl)cc1	3%	.	2%	.
CCCS(=O)(=O)c1nc(S(=O)(=O)c2ccc(C)cc2)c(NCc2ccco2)s1	-5%	6%	18µM*	-17%
Cc1ccc(NC(=O)c2noc(C(C)C)c2[N+](=O)[O-])cc1	4%	2%	40µM*	-4%
O=C(NCc1ccco1)c1ccc(C(=O)NCc2ccco2)s1	?	-6%	?	5%
CCC(=O)N1C2=C(c3ccccc3[C@@H]1CC(=O)Nc1ccc3ccccc3c1)[C@@H]1C(=O)N(c3ccccc3)C(=O)[C@@H]1[C@H](C)C2	.	-1%[11.5 µM]	.	.
C/C=C(\C)C(=O)N[C@@H](C)CN1C2=NC[C@H](C(C)C)N2C[C@H]1Cc1ccc(OC)cc1	0%	2%	5.6µM*	-13%
C=CCn1c(SCC(=O)NCCCC)nc2scc(-c3ccco3)c2c1=O	-14%	1%	14µM*	-1%
O=C1c2c(O)cccc2C(C2OC(CO)[C@@H](O)[C@H](O)[C@H]2O)c2cc(CO)cc(O)c21 (stereo not given in full)	-1%	.	40µM*	-29%
CC1=C(C(=O)Nc2ccccc2)C(C(C)C)n2nc(SCc3ccccc3C)nc2N1 (stereo not given)	-1%	.	3%	.
O=C(NC1CCCCCC1)c1ccc(CS(=O)(=O)Cc2ccccc2F)o1	-8%	4%	22µM*	-4%
C=CCn1c(=S)[nH]c2scc(-c3ccc(C)o3)c2c1=O	-24%	5%	35µM*	11%
O=C(c1cccs1)N(Cc1cccnc1)c1nc2c(Cl)cccc2s1	-12%[15.4 µM]	.	-2%	.
O=C(c1ccc(F)cc1)N1c2nc(-c3ccco3)nn2C2(CCCCC2)[C@@H]2CCCC[C@@H]21	-7%	.	?	.
Cc1cc(C)cc(N2C(=O)CC(Sc3ccccc3C(=O)O)C2=O)c1 (stereo not given)	-11%	-3%	1.3µM*	11µM*
CCOC(=O)c1cccc(NS(=O)(=O)c2cc(Br)cc3c2N(C(=O)C2CC2)CC3)c1	-8%	.	-1%	.
COc1ccc2c(CNC3CCCCCC3)c(C(=O)O)n(Cc3ccccc3F)c2c1	2%	.	4%	.
Cc1ccc(CNC(=O)c2ccc(-c3nc(CS(=O)(=O)c4ccc(C)cc4)c(C)o3)cc2)cc1	2%	.	-14%	.
CC(=O)N(C)c1ccc(NC(=S)NC(=O)/C=C/c2ccco2)cc1	6%	-4%	28µM*	10%
COc1cccc(OCc2cc(C3Nc4ccccc4C(=O)N3Cc3ccco3)ccc2OC)c1 (stereo not given)	-1%	0%	18µM*	2%
COc1ccc(CN(C)CC(=O)Nc2ccccc2C(F)(F)F)cc1	5%	3%	-16%	-1%
COc1ccc(C2C(C(C)=O)=C(C)Nc3ncnn32)cc1 (stereo not given)	-3%	-3%	35µM*	9%
Cc1ccc(NC(=O)CN(C)C(=O)c2cc(-c3ccco3)nc3ccccc23)cc1	?	.	6.3µM*	-17%
N#Cc1ccc(/C=C/C(=O)c2cccnc2)cc1	?	-4%	28µM*	45µM*
Cc1ccc(S(=O)(=O)c2nc(-c3ccccc3)oc2NCCN2CCOCC2)cc1	-11%	0%	45µM*	20%
SMILES	TbPYK inhibitor	LmPK inh	Sm TGR inh	RE007 growth inh
CC(NC(=O)Cc1ccccc1)C(=O)O (stereo not given)	-1%	.	50µM*	-10%
COc1ccccc1Nc1nc(N)nc(CCl)n1	5%	-2%	28µM*	-3%
CCOc1cc(/C=N/N=C2/NC(=O)C(CC(=O)O)S2)ccc1OCc1ccc(Cl)cc1Cl (stereo not given)	-5%	0%	.	18%
Cc1ccc(S(=O)(=O)N(C)c2ccc(OCC(=O)NCc3ccco3)cc2)cc1	.	4%	2%	-11%[3.69 µM]
S=C(Nc1ccccc1)Nc1nccs1	-2%	-4%	11µM*	.
Cc1ccc2c(c1)c1c3n2CCN(C(=O)c2cccc(C(F)(F)F)c2)C3CCC1 (stereo not given)	4%	.	-2%	.
Cc1ccc(/C=C/C(=O)Nc2nn[nH]n2)o1	?	3%	20µM*	3%

High-throughput results (PubChem)
